Screening results deposited in PubChem by National Center for Advancing Translational Sciences (NCATS).
A549 viability – A549 cytotoxicity, counter-screen for Nrf2 inhibitors; A549 ARE-Fluc cells, CellTiter-Fluor viability, 18-24 h; Potency, µM (highest dose often 46 µM), without a hit: top-dose activity change, negative = cytotoxicity, usual class: inhibitors; hit rate 0.16% among 390,000; AID 504648; also: % is scaled to controls: 0 for no effect and ±100 for the full control effect
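A549 ARE_Fluc cells in 5% FBS OPTI-MEM were exposed to compounds in concentration-response for 18-24 h at 37 deg C. Viability was read by CellTiter-Fluor fluorescence (Ex 405/Em 525) after 30 min, before the luciferase read.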
mIDH1 inhibitor – inhibitors of human mutant IDH1 R132H; IDH1-R132H enzyme, NADPH consumption, diaphorase/resazurin fluorescence; Potency, µM (series often up to 76.6 µM), for the others: top-dose activity change, negative = inhibition, usual class: inhibitors; hit rate 0.093% among 390,000; AID 602179; also: % is scaled to controls: 0 for no effect and ±100 for the full control effect; nearly all actives have a fitted effect of over 65% in size
Target sequence (O75874 whole entry R132H, stated change not applied): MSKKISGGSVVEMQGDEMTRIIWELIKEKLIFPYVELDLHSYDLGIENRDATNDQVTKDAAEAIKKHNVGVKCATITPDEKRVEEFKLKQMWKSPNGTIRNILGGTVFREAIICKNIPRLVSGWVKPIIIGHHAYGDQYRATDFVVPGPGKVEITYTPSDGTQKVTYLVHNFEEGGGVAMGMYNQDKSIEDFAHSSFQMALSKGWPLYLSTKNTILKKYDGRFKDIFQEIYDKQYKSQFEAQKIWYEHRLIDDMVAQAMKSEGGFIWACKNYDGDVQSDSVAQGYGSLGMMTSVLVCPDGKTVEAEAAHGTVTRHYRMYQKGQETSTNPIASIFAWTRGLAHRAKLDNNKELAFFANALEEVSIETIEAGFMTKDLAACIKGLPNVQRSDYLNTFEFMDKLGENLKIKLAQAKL
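IDH1-R132H (0.5 ug/mL) preincubated 30 min with compound, then NADPH (0.016 mM) and alpha-KG (2 mM) added; 80 min at RT, pH 7.5. Remaining NADPH coupled via diaphorase/resazurin to fluorescence (540/590 nm); concentration-response curves normalized to no-enzyme control.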
Nrf2 inh – inhibitors of Nrf2 signaling; Potency, µM (series often up to 46 µM), for the others: at the top dose activity change, negative = inhibition, hits mostly inhibitors; A549 ARE-Fluc reporter, luciferase luminescence, 18-24 h; hit rate 2.1% among 360,000; also: % is scaled to controls: 0 for no effect and ±100 for the full control effect; nearly all actives have a fitted effect of over 60% in size
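Nrf2 function is reported as luminescence of an ARE-controlled luciferase in A549 cells. Compounds were tested at several concentrations, and a CellTiter-Fluor read on the same wells flagged cytotoxicity.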
ELG1 DNA repair – inhibitors of ELG1-dependent DNA repair in HEK293T cells. hit rate 2.3% among 330,000. AID 504467. HEK293T ELG1-luciferase reporter, luminescence, 16 h; DNA damage induced by 5-fluorouridine. Potency, µM (titrated, usually from 46.1 µM), without a hit: at the top dose activity change, negative = inhibition, actives largely listed as inhibitors; also: % is scaled to controls: 0 for no effect and ±100 for the full control effect; nearly all actives have a fitted effect of over 55% in size
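Luminescence from the luciferase reporter, measured 30 min after ONE-Glo reagent at room temperature, was the read-out. Beforehand, 2,000 cells per well were exposed for 16 hr at 37 °C to 5-fluorouridine together with compound or vehicle.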
Nrf2 ARE act – activates Nrf2 signaling | Potency, µM (highest dose often 46.1 µM), inactives show at the highest dose activation, usual class: activators | AREc32 ARE-luciferase reporter (MCF7-derived line), luminescence, 24 h | hit rate 0.31% among 410,000; also: % of control where 0% means no effect; nearly all actives have a fitted effect of over 65% in size
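Cells of the AREc32 ARE-luciferase line are plated in OPTI-MEM containing 5% FBS and left overnight at 37 deg C. Compounds are pinned in, incubation continues 24 hr, and firefly luciferase signal is then measured.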
* marks the source's active call; other numbers are inactive results; [ ] = dose if it differs, or a comment. In the library only some 3.8% were active in any assay of this set; here they are far more common. Calls follow the shape of the dose curve; as a rule, active = well fitted curve in the direction sought with a large enough effect; inconclusive = small, poorly fitted or top-dose-only effect, or another doubt; inactive = no such curve, though single readings can be large; an effect the other way counts as inactive or inconclusive. Potency is read from the fitted curve at half-maximal effect.

`C=C(C)c1cc2c(s1)c1cnn(Cc3ccccc3F)c(=O)c1n2C` gave A549 viability 1% and Nrf2 inh inconclusive.
For CCCN(CCC)CC(O)Cn1cc(/C=C/C(=O)c2ccc(OC)cc2)c2ccccc21 (stereo not drawn) the results were A549 viability inconclusive, Nrf2 inh 4% and Nrf2 ARE act 13%.
Screening Clc1ccc(CON/C=N/c2ncnc3sccc23)cc1 returned A549 viability -11%, mIDH1 inhibitor -1%, Nrf2 inh 21µM*, ELG1 DNA repair inconclusive and Nrf2 ARE act 0%.
Screening O=C(Nc1ccc(Oc2cccc(C(F)(F)F)c2)nc1)c1cccs1 returned A549 viability 1%, mIDH1 inhibitor 22%, Nrf2 inh 16µM*, ELG1 DNA repair inconclusive and Nrf2 ARE act 0%.
For Cc1cc(Cl)ccc1OC(C)C(=O)Nc1ccc(S(=O)(=O)Nc2cnc3ccccc3n2)cc1 (stereo not drawn) the results were A549 viability -16%, mIDH1 inhibitor 0%, Nrf2 inh 8.2µM*, ELG1 DNA repair 0% and Nrf2 ARE act 0%.
Screening Cc1ccc(NC(=O)CN2CCc3cc4c(cc3C2)OCCCO4)cc1 returned A549 viability 5%, mIDH1 inhibitor -2%, Nrf2 inh -5%, ELG1 DNA repair inconclusive and Nrf2 ARE act 0%.
Screening COc1ccccc1CNC(=O)c1ccccc1C(=O)NC(CC(C)C)C(=O)NCc1ccccc1OC (stereo not drawn) returned A549 viability -1%, mIDH1 inhibitor -2%, Nrf2 inh 6%, ELG1 DNA repair 21µM* and Nrf2 ARE act -1%.
Screening COc1ccc(-c2nc(CNS(=O)(=O)c3cc(OC)ccc3OC)cs2)cc1 returned A549 viability 19%, mIDH1 inhibitor 12%, Nrf2 inh 5%, ELG1 DNA repair 16µM* and Nrf2 ARE act 0%.
Cc1ccc(C)c(N2CCN(CCCNC(=O)c3cnn(-c4ccccc4)c3C3CCN(C(=O)OC(C)(C)C)CC3)CC2)c1 was read as A549 viability inconclusive, mIDH1 inhibitor 17%, Nrf2 inh 18µM* and Nrf2 ARE act -1%.
For O=c1[nH]cc(CCc2ccccc2)c2ncncc12 the results were A549 viability 5% and Nrf2 inh 1%.
For COc1ccc(CNC(=O)c2c(O)nc3c(C)cccn3c2=O)cc1 the results were A549 viability 5%, mIDH1 inhibitor 7%, Nrf2 inh 15% and Nrf2 ARE act 0%.
`O=C(CCl)NCCN1C(=O)S/C(=C\c2cccnc2)C1=O` gave A549 viability -6%, mIDH1 inhibitor 0%, Nrf2 inh 0%, ELG1 DNA repair -26% and Nrf2 ARE act 13µM*.
`O=S(=O)(CC(CN1CCCCC1)N1CCCCC1)c1ccccc1` (stereo not drawn) gave A549 viability inconclusive, mIDH1 inhibitor -1%, Nrf2 inh 18µM*, ELG1 DNA repair inconclusive and Nrf2 ARE act 0%.
CN(c1ccc(C(=O)N2CCCCCC2)cc1)S(=O)(=O)c1ccc(Cl)cc1 was read as A549 viability -9%, mIDH1 inhibitor 2%, Nrf2 inh 23µM*, ELG1 DNA repair inconclusive and Nrf2 ARE act -1%.
COc1ccc(NC(=O)c2cccc(S(=O)(=O)N3CCCCCC3)c2)cc1 was read as A549 viability -1%, mIDH1 inhibitor 4%, Nrf2 inh inconclusive, ELG1 DNA repair 21µM* and Nrf2 ARE act 0%.
`O=C(CSc1ccccc1)Nc1cccc(S(=O)(=O)N2CCCC2)c1` gave A549 viability -2%, mIDH1 inhibitor 1%, Nrf2 inh 3%, ELG1 DNA repair 1% and Nrf2 ARE act 0%.
For CCNS(=O)(=O)c1ccc(CCC(=O)N2CCN(c3cccc(Cl)c3)CC2)cc1 the results were A549 viability -1%, mIDH1 inhibitor -2%, Nrf2 inh inconclusive, ELG1 DNA repair inconclusive and Nrf2 ARE act 0%.
`Cc1cccc2nc(-c3cccnc3)c(NCCC(C)C)n12` gave A549 viability 4%, mIDH1 inhibitor 4%, Nrf2 inh 1%, ELG1 DNA repair 5% and Nrf2 ARE act 0%.
Screening CCOC(=O)c1c(C)nc2sc(C(N)=O)c(N)c2c1-c1ccc(OC)cc1 returned A549 viability -2%, mIDH1 inhibitor 10%, Nrf2 inh inconclusive, ELG1 DNA repair 13µM* and Nrf2 ARE act 0%.
For O=C(Nc1ccc(F)cc1F)c1csc(-c2cccs2)n1 the results were A549 viability -1%, mIDH1 inhibitor 0%, Nrf2 inh inconclusive, ELG1 DNA repair inconclusive and Nrf2 ARE act 10µM*.
CN(C)S(=O)(=O)c1ccc(C(=O)NCCSc2ccc(Br)cc2)cc1 was read as A549 viability inconclusive, mIDH1 inhibitor 8%, Nrf2 inh 21µM*, ELG1 DNA repair -17% and Nrf2 ARE act 5%.
`FC(F)(F)COc1nc(OCC(F)(F)F)nc(N2CCN(c3ccccc3)CC2)n1` gave A549 viability -1%, mIDH1 inhibitor 1%, Nrf2 inh -25%, ELG1 DNA repair 23µM* and Nrf2 ARE act 0%.
Cc1ccc(S(=O)(=O)N2CCN(c3nc(-c4ccncc4)nc4ccccc34)CC2)cc1 was read as A549 viability 1% and Nrf2 inh 1%.
N#C/C(=C\c1ccc(Oc2ccc(C(F)(F)F)cc2[N+](=O)[O-])cc1)c1nc2ccccc2[nH]1 was read as A549 viability inconclusive, mIDH1 inhibitor 0%, Nrf2 inh 16µM*, ELG1 DNA repair inconclusive and Nrf2 ARE act 4%.
For COc1ccc(-n2c(C)nc3c(cnn3-c3ccc(C)cc3)c2=O)cc1 the results were A549 viability -2%, mIDH1 inhibitor -13%, Nrf2 inh 18µM*, ELG1 DNA repair inconclusive and Nrf2 ARE act 2%.
CCCCCn1c(=O)[nH]c2cc(C(=O)NCc3ccc4c(c3)OCO4)ccc2c1=O was read as A549 viability 3%, mIDH1 inhibitor 2%, Nrf2 inh 9%, ELG1 DNA repair 18% and Nrf2 ARE act 0%.
`CC(=O)N1CCN(c2ccc(NC(=O)c3ccc4c(c3)OCCO4)cc2)CC1` gave A549 viability 10%, mIDH1 inhibitor 7%, Nrf2 inh 0%, ELG1 DNA repair 2% and Nrf2 ARE act -1%.
